Bioassay records (PubChem BioAssay)
KinaseGlo FLuc – counter-screen: inhibitors of Kinase-Glo firefly luciferase; Q27757; Kinase-Glo luciferase, ATP luminescence, 8 min; Potency, µM (highest dose often 38.3 µM), inactives show top-dose activity change, negative = inhibition, usual class: inhibitors; actives 0.28% (n = 200,000); AID 1379; also: % is scaled to controls: 0 for no effect and ±100 for the full control effect; nearly all actives have a fitted effect of over 60% in size
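Recombinant Kinase-Glo luciferase, 10 uM ATP (linear range), luciferin; imidazole pH 7.2 / KCl / MgCl2 / Tween / BSA buffer; 8 min RT; luminescence.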
FLuc modulator – counter-screen for miR-21 project: firefly luciferase inhibitors or activators. P08659. purified FLuc, Km substrates, luminescence inhibition. Potency, µM (highest dose often 57.5 µM), for inactives: at the highest dose activity change, negative = inhibition, hits mostly inhibitors. actives 6.9% (n = 360,000). AID 588342;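 also: plate controls were vehicle for no effect and reference inhibitor for full effect; nearly all actives have a fitted effect of over 55% in size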
Target sequence (P08659 whole entry, looked up): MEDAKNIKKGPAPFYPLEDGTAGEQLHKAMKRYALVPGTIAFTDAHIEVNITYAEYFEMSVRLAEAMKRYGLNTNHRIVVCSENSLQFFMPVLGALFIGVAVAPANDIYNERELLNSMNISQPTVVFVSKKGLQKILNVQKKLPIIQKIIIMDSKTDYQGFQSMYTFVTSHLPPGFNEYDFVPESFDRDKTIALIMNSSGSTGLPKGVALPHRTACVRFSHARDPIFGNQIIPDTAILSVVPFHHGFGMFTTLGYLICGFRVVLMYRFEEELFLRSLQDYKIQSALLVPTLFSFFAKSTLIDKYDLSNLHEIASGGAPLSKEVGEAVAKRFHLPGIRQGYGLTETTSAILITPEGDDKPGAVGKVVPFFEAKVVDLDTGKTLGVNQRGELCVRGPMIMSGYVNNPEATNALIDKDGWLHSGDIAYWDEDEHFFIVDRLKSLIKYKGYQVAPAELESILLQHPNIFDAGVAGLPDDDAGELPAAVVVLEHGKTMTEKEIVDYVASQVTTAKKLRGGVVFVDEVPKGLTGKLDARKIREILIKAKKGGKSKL
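Purified P. pyralis luciferase (10nM final) with 10uM D-luciferin and 10uM ATP (Km levels) in 50mM Tris acetate pH 7.5, 10mM Mg acetate, 0.01% Tween-20, 0.05% BSA; qHTS 6-point titration, ~60 µM downward; luminescence read.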
NPC1 promoter act – NPC1 promoter activation | AID 485313 | Huh7 NPC1 promoter luciferase reporter, 24 h | actives 2.4% (n = 320,000) | Potency, µM (series often up to 9.22 µM), without a hit: at the highest dose activation, most hits filed as activators; also: % of control where 0% means no effect; nearly all actives have a fitted effect of over 60% in size
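Stable NPC1-promoter luciferase Huh7 line; cpd (DMSO) 24 h, 37 °C, 5% CO2; Amplite luciferase reagent 10 min RT; luminescence readout. qHTS format.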
ELG1 genotox – inducers of genotoxicity in HEK293T ELG1-luciferase cells; AID 504466; Potency, µM (titrated, usually from 46 µM), without a hit: top-dose activity change, positive = activation, usual class: activators; actives 1.3% (n = 330,000); HEK293T ELG1-luciferase reporter, luminescence, 16 h; also: % of control where 0% means no effect; nearly all actives have a fitted effect of over 60% in size
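HEK293T cells expressing luciferase-tagged ELG1 were treated with compound or DMSO for 16 hr at 37°C. Luciferase activity was then read after 30 min with ONE-Glo at room temperature; rising signal flags genetic stress.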
Rab9 promoter act – activators of Rab9 promoter; Huh7 Rab9 promoter-luciferase reporter, luminescence, 24 h; Potency, µM (doses to about 9.22 µM), without a hit: top-dose activation, negative = inhibition, usual class: activators; actives 2.8% (n = 320,000); AID 485297; also: % of control where 0% means no effect; nearly all actives have a fitted effect of over 60% in size
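Stable Rab9-luc Huh7, 1500 cells/well, 2 h settle; cmpd in DMSO, 24 h, 37 °C/5% CO2; luciferase reagent 10 min RT; luminescence.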
SMN2 splice up – SMN2 splice variant enhancement; actives 2.8% (n = 210,000); Potency, µM (doses to about 46.1 µM), without a hit: at the top dose activity change, positive = activation, hits mostly activators; HEK293 SMN2-luciferase splicing reporter, luminescence, 30-36 h; also: % of control where 0% means no effect; nearly all actives have a fitted effect of over 55% in size
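HEK293 cells carry an SMN2 […]–luciferase reporter in which exon 7 inclusion puts luciferase in frame. Cells were plated 10-12 h before compound addition, then incubated 30-36 h at 37C. ONE-Glo luminescence was read; sodium butyrate at 4.5 mM final served as control.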
* = called active by the depositor; [ ] = dose if it differs, or a comment. Rows were chosen to be rich in hits. Some 7.5% of all compounds tested hit in one or more screens of this group. Calls follow the shape of the dose curve; as a rule, active = well fitted curve in the direction sought with a large enough effect; inconclusive = small, poorly fitted or top-dose-only effect, or another doubt; inactive = no such curve, though single readings can be large; an effect the other way counts as inactive or inconclusive. Potency is read from the fitted curve at half-maximal effect.

What do the screens show for `COc1ccc(C2NC(=O)C(C#N)=C(S)N2c2cccc(C)c2)cc1OC` (stereo unspecified)?
KinaseGlo FLuc: 0%; FLuc modulator: inconclusive; NPC1 promoter act: -9%; ELG1 genotox: -2%; Rab9 promoter act: -8%; SMN2 splice up: -3%

How did N/C(Cc1cccs1)=N\OC(=O)COc1ccccc1Cl do in these assays?
KinaseGlo FLuc: 0%; FLuc modulator: 24µM*; NPC1 promoter act: 15%; ELG1 genotox: 23µM*; Rab9 promoter act: inconclusive; SMN2 splice up: -5%

What do the screens show for `CCc1cccc(NC(=O)CN(c2ccc(C)cc2)S(=O)(=O)c2cccs2)c1`?
FLuc modulator: 1%; SMN2 splice up: -8%

Results for CCc1ccc(Nc2ncc3c(n2)CC(C)CC3=O)cc1 (stereo unspecified) ?
KinaseGlo FLuc: -5%; FLuc modulator: inconclusive; NPC1 promoter act: 2µM*; ELG1 genotox: inconclusive; Rab9 promoter act: 1.3µM*

How did Cn1nccc1C(=O)N/N=C/c1ccccc1[N+](=O)[O-] do in these assays?
FLuc modulator: 13µM*; NPC1 promoter act: 2.5µM*; ELG1 genotox: inconclusive; Rab9 promoter act: 2.8µM*

How did Cc1ccc(N2CCN(S(=O)(=O)c3ccc(Cl)s3)CC2C)cc1 (stereo unspecified) do in these assays?
FLuc modulator: 6%; NPC1 promoter act: 3%; ELG1 genotox: -11%; Rab9 promoter act: 0%

How did CC(=O)c1ccc(NC(=O)Nc2ccncc2)cc1 do in these assays?
KinaseGlo FLuc: -1%; FLuc modulator: -26%; NPC1 promoter act: 1%; ELG1 genotox: 12%; Rab9 promoter act: 20%; SMN2 splice up: 15%

What do the screens show for `Cn1cc(S(=O)(=O)Nc2ccc3c(c2)OCCO3)cn1`?
FLuc modulator: inconclusive; NPC1 promoter act: -4%; ELG1 genotox: inconclusive; Rab9 promoter act: 12%

Results for Cc1nc(C)c(-c2csc(NCc3ccco3)n2)s1 ?
KinaseGlo FLuc: -3%; FLuc modulator: 15µM*; NPC1 promoter act: 29%; ELG1 genotox: 13µM*; Rab9 promoter act: inconclusive; SMN2 splice up: inconclusive

Results for COc1ccc(-n2nc(C(=O)NCC(=O)N3CCN(c4ccccn4)CC3)c3ccccc3c2=O)cc1 ?
KinaseGlo FLuc: -1%; FLuc modulator: 1.2µM*; NPC1 promoter act: inconclusive; ELG1 genotox: 2%; Rab9 promoter act: inconclusive; SMN2 splice up: inconclusive

How did O=C(NCc1cccnc1)c1c[nH]c2cc3c(cc2c1=O)OCCO3 do in these assays?
KinaseGlo FLuc: -1%; FLuc modulator: 6µM*; NPC1 promoter act: -1%; ELG1 genotox: inconclusive; Rab9 promoter act: 2%; SMN2 splice up: -44%

How did C#C[C@@]1(O)CC[C@@H]2[C@@H]3CCC4=CC(=O)CC[C@@H]4[C@H]3CC[C@]21CC do in these assays?
KinaseGlo FLuc: 1%[17.1 µM]; SMN2 splice up: -12%[20.6 µM]

Results for Cc1ccc(CNc2ccc(N3CCOCC3)cc2)s1 ?
KinaseGlo FLuc: -11%; FLuc modulator: 0.95µM*; NPC1 promoter act: 2.5µM*; ELG1 genotox: 4.1µM*; Rab9 promoter act: 3.5µM*; SMN2 splice up: 18µM*

What do the screens show for `Cc1nc2c(cc1C#N)C(=O)c1ccccc1-2`?
KinaseGlo FLuc: -5%; FLuc modulator: 2%; NPC1 promoter act: -2%; ELG1 genotox: 3%; Rab9 promoter act: 2%; SMN2 splice up: 6%

Results for O=c1oc(CCCO)cc2ccc(C#Cc3cccnc3)cc12 ?
ELG1 genotox: 13%

Results for CC1CCCC(NC(=O)COC(=O)c2n[nH]c3ccccc23)C1C (stereo unspecified) ?
ELG1 genotox: 2%

How did COc1ccc(C2Nc3ccccc3C(=O)N2c2ccc(C)cc2)cc1Cn1nnc2ccccc21 (stereo unspecified) do in these assays?
FLuc modulator: -10%; NPC1 promoter act: inconclusive; ELG1 genotox: inconclusive; Rab9 promoter act: inconclusive

How did O=C(c1cccc(Br)c1)c1coc2ccc(O)cc12 do in these assays?
FLuc modulator: 3µM*; NPC1 promoter act: inconclusive; ELG1 genotox: inconclusive; Rab9 promoter act: inconclusive

Results for CN(C)c1ccc(/C=C/c2ccc3c4ccccc4ccc3[n+]2-c2ccccc2)cc1 ?
KinaseGlo FLuc: 10µM*; FLuc modulator: 27µM*; NPC1 promoter act: -47%; ELG1 genotox: -4%; Rab9 promoter act: -41%; SMN2 splice up: -50%

How did COc1ccc(OC)c(/C=C/C(=O)Nc2ccc3c(c2)CCC3)c1 do in these assays?
KinaseGlo FLuc: 5%; FLuc modulator: 11µM*; NPC1 promoter act: 6%; ELG1 genotox: 0%; Rab9 promoter act: 1%; SMN2 splice up: 12%

Results for CC1CCN(C(=O)c2cc3c(ccc4ccccc43)o2)CC1 ?
FLuc modulator: 0.76µM*; NPC1 promoter act: 0.45µM*; ELG1 genotox: 1µM*; Rab9 promoter act: 0.28µM*

How did COc1ccc(-c2nc(C)c(CCNC(=O)c3cccs3)s2)cc1OC do in these assays?
FLuc modulator: 17µM*

How did COc1ccc(/C=C/C(=O)Nc2ccc(OC)cc2[N+](=O)[O-])cc1 do in these assays?
KinaseGlo FLuc: 0%; FLuc modulator: -3%; NPC1 promoter act: -3%; ELG1 genotox: 5%; Rab9 promoter act: 1%; SMN2 splice up: 2%

What do the screens show for `Cc1ccc(NC(=O)CSCC(=O)Nc2cccc3ncccc23)cc1`?
FLuc modulator: -10%; NPC1 promoter act: -1%; ELG1 genotox: -1%; Rab9 promoter act: 2%

Results for O=c1c(Br)c(N2CCCC2)cnn1-c1ccccc1 ?
KinaseGlo FLuc: -1%; FLuc modulator: 21µM*; NPC1 promoter act: 4µM*; ELG1 genotox: inconclusive; Rab9 promoter act: 2µM*; SMN2 splice up: 11µM*

How did CCC(=O)Nc1ccc2c(c1)C(=O)c1ccccc1C2=O do in these assays?
KinaseGlo FLuc: -2%; FLuc modulator: 3.8µM*; NPC1 promoter act: 1.6µM*; ELG1 genotox: inconclusive; Rab9 promoter act: 1.3µM*; SMN2 splice up: 11µM*

What do the screens show for `CCN(CC)S(=O)(=O)c1ccc(N2CCCC2)c(NC(=O)Cc2c(F)cccc2Cl)c1`?
FLuc modulator: 0%; NPC1 promoter act: 2%; ELG1 genotox: -7%; Rab9 promoter act: -3%

How did CN1CCSc2ccc(C(=O)Nc3ccc(Cl)cc3)cc21 do in these assays?
FLuc modulator: inconclusive; NPC1 promoter act: 2.8µM*; ELG1 genotox: inconclusive; Rab9 promoter act: 3.5µM*

Results for COc1ccc(NC2=C(C)C(=O)CC2)cc1 ?
KinaseGlo FLuc: -6%; FLuc modulator: 3%; NPC1 promoter act: -4%; ELG1 genotox: 18µM*; Rab9 promoter act: 1%; SMN2 splice up: inconclusive
